PvdQ acylase = blocks Pseudomonas aeruginosa PvdQ acylase activity; purified PvdQ acylase, fluorescence plate reader; inhibition, % at 10 µM; 340,000 compounds, 0.063% hits; AID 488965; in the data active means inhibition above about 30%, passing the limit was not always enough; inconclusive means no clear call, values can overlap the other calls;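 further: 0% = vehicle neutral wells and 100% = reference inhibitor wells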
MITF act = MITF TRPM1 promoter activation in melanoma cells. SK-MEL-5 TRPM1-promoter luciferase, 24 h; % of positive control, neutral wells = 0. activation, % at 12.5 µM. 300,000 compounds, 0.75% hits;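 active means mean activation of at least 80% with every replicate also reaching 80%; inconclusive means mean reaches 80% but some replicate falls short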;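 further: 0% = neutral control wells and 100% = parthenolide positive control wells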
esBAF inh = inhibitors of esBAF chromatin remodeling in mouse ES cells; Bmi1-luciferase knock-in reporter, 24 h; 100% = twice the neutral-well signal; reporter increase, % at 12.5 µM; 350,000 compounds, 2% hits; in the data active means activation above about 40%; inconclusive means no clear call, values can overlap the other calls;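 further: 0% = median of the plate's neutral control wells and 100% = double that signal; a rise in the Bmi1 reporter signal indicates esBAF inhibition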
N-glyco inh = blocks N-linked glycosylation in D54 reporter cells | D54 ERlucT glycosylation luciferase reporter, 24 h; percent of 100 nM tunicamycin response | 360,000 compounds, 0.23% hits | AID 588692 | reporter increase, % at 12.5 µM;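 active means mean luciferase reporter signal, scaled so untreated is 0 and the glycosylation-blocking control 100, at or above a set limit in every replicate; inconclusive means mean reaches the limit but not every replicate does; inactive means mean below the limit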;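 further: luciferase carries N-glycosylation sites so blocking glycosylation raises the light; 0% = median of neutral control wells and 100% = median of 100 nM tunicamycin wells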
Wnt act = Wnt/beta-catenin pathway activation; 300,000 compounds, 1.2% hits; Wnt/beta-catenin reporter cell assay, activator, plate reader; AID 743398; activation, % at 9.35 µM; in the data active means activation above about 30%, passing the limit was not always enough; inconclusive means no clear call, values can overlap the other calls;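 further: 0% = neutral control wells and 100% = positive control wells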
Vif imaging = blocks HIV Vif function | HEK293T cells, Vif self-association by quenched fluorescence, imaging, 24 h | inhibition, % at 7.49 µM | 340,000 compounds, 0.35% hits | AID 602346; in the data active means inhibition above about 50%, passing the limit was not always enough; inconclusive means no clear call, values can overlap the other calls; inactive means below about 31%
* marks the source's active call; other numbers are inactive results; ? = inconclusive; nt = no result shown. Rows were chosen to be rich in hits. Some 2.9% of all compounds tested hit in one or more screens of this group.

SMILES	PvdQ acylase	MITF act	esBAF inh	N-glyco inh	Wnt act	Vif imaging
CCn1c(O)c(N=NC(=O)CNC(=O)Cc2ccccc2)c2ccccc21	9	-11	1	2	-1	15
Cc1ccc(SC[C@H](c2ccccc2)N2CCN(C)CCC2=O)cc1	-5	69	51*	1	17	-2
Cc1cc(C)c(NC(=O)C2C3/C=C\CCCCC32)c(C)c1 (stereo not drawn)	6	nt	1	1	-1	20
COc1ccc(CC(=O)Nc2ccc(-c3ccc4nnc(C)n4n3)cc2)cc1OC	-3	-9	nt	30*	16	13
O=C(N[C@H]1CC[C@H](CCNC(=O)c2ccccc2F)O[C@@H]1CO)c1cnccn1	nt	nt	-1	nt	nt	nt
CC(=O)N1[C@@H](CO)[C@H](c2ccccc2)[C@@H]1CN(C(=O)NC(C)C)C1CCCC1	nt	nt	1	nt	nt	nt
C[C@H](CO)N1C[C@H](C)[C@H](CN(C)Cc2cccc(O)c2)OCc2cn(nn2)CCCC1=O	nt	nt	-6	nt	nt	nt
c1ccc(-c2ccc(-c3ccncn3)cc2)cc1	-1	nt	nt	-5	44*	-18
O=C(Nc1cccnc1)OC1CCCCC1	-11	14	nt	-1	4	-3
Cn1c(COc2ccc(F)cc2)nc2ccccc21	-8	nt	65*	0	10	0
CCOc1ccccc1C(=O)Nc1ccc(NC(=O)c2ccccc2)cc1	-7	19	-3	0	-2	8
CCC(=O)Nc1cccc(NC(=O)c2ccc3c(c2)OCCO3)c1	-12	67	72*	1	nt	1
COc1cc(/C=N\Nc2nc3ccccc3o2)cc(OC)c1OC	-6	70	51*	7	?	-7
CCC(=O)Nc1ccc2c(c1)C(=O)N(C)C[C@H](OC)[C@H](C)CN(C(=O)COC)[C@H](C)CO2	nt	nt	0	nt	nt	nt
COc1ccc(N=Cc2nc(-c3ccccc3)oc2OC(=O)c2ccccc2)cc1	-6	-11	nt	-5	54*	-1
CCOC(=O)c1ccc2[nH]c3c(c2c1)CCCC3O (stereo not drawn)	-8	24	nt	2	1	1
COc1ccccc1C(=O)Nc1nc2cc3c(cc2s1)OCO3	1	66	57*	-2	-1	nt
COc1cc(/C=N/OCC(=O)NC2CCCCC2C)ccc1OCc1ccc(Cl)cc1 (stereo not drawn)	-11	42	98*	-9	47*	-8
C[C@H](CO)N1C[C@H](C)[C@H](CN(C)C(=O)c2ccncc2)OCCCC[C@H](C)Oc2ccc(NC(=O)C3CCCCC3)cc2C1=O	nt	nt	0	nt	nt	nt
O=C(CNC(=O)c1ccc(Cl)cc1)NNC(=O)c1ccc(Br)cc1	-11	5	-4	0	55*	18
C[C@@H]1CN([C@H](C)CO)C(=O)c2cc(C#Cc3cccnc3)cnc2O[C@H]1CN(C)C(=O)CC1CC1	nt	nt	-9	nt	nt	nt
O=C(/C=C/c1ccccc1)c1ccc2ccccc2c1	7	52	68*	12	0	-13
Cc1cc(=O)oc2cc(NC(=O)C(C)Oc3cccc(Cl)c3)ccc12 (stereo not drawn)	1	-19	nt	8	0	-3
C/C(=C\c1ccccc1)C(=O)Nc1ccc(Cl)cn1	-19	nt	8	-12	33*	-6
CCSc1nnc(NC(=O)C2CCCCC2)s1	-12	nt	44*	1	nt	-2
SMILES	PvdQ acylase	MITF act	esBAF inh	N-glyco inh	Wnt act	Vif imaging
CCOc1ccccc1-c1nc(-c2ccc(C)nc2OC)no1	-6	nt	69*	-1	51*	-4
O=C(C[C@@H]1CC[C@H]2[C@@H](COC[C@H](O)CN2S(=O)(=O)c2ccccc2)O1)NCc1ccc(-c2ccccc2)cc1	nt	nt	1	nt	nt	nt
CC(C)C1Nc2ccc(C(=O)NCCCN3CCOCC3)cc2NC1=O (stereo not drawn)	-8	7	-7	1	nt	55*
O=C1CC(c2ccccc2)Oc2cc(O)cc(O)c21 (stereo not drawn)	-8	nt	60*	-4	1	29
C[C@H](CO)N1C[C@H](C)[C@H](CN(C)S(=O)(=O)c2cn(C)cn2)Oc2ccc(NC(=O)C3CC3)cc2C1=O	nt	nt	-1	nt	nt	nt
CN(CCc1ccccc1)C(=O)c1cc(COc2ccc(F)cc2Cl)on1	-12	60	43*	0	11	-9
CO[C@@H]1CN(C)C(=O)c2cc(NS(=O)(=O)CC(F)(F)F)ccc2OC[C@H](C)N(C(=O)c2ccc3c(c2)OCO3)C[C@@H]1C	nt	nt	3	nt	nt	nt
O=[N+]([O-])c1ccccc1C=CC=NN=Cc1ccccc1O	-25	31	nt	1	71*	4
CCC(CO)Nc1ccn2nc(-c3cccc(Cl)c3)cc2n1 (stereo not drawn)	nt	nt	72*	1	4	4
COc1cccc(C2=CC(c3cccc(OC)c3OC)n3nnnc3N2)c1 (stereo not drawn)	2	12	47*	18	nt	0
O=C(O)C[C@H]1C[C@@H]2c3cc(NC(=O)Nc4ccc(F)cc4)ccc3O[C@@H]2[C@H](CO)O1	nt	nt	2	nt	nt	nt
Cc1ccc(OCCSc2ncccn2)c(C)c1	2	153*	35	-10	11	-5
CC(Cc1ccccc1)Nc1ncnc2c1ncn2C1OC(CO)C(O)C1O (stereo not drawn)	-10	30	14	2	3	9
Cc1noc(C)c1NC(=O)N(C)C[C@@H]1OCc2ccccc2-c2ccccc2C(=O)N([C@@H](C)CO)C[C@H]1C	nt	nt	2	nt	nt	nt
C[C@@H]1CN([C@H](C)CO)C(=O)c2cc(NS(=O)(=O)c3cn(C)cn3)ccc2O[C@H]1CN(C)C(=O)NC1CCCCC1	nt	nt	2	nt	nt	nt
O=C(Nc1cccc2cccnc12)c1cccnc1	-15	-5	13	3	-2	0
COc1ccc(NC(=O)Nc2ccc(N3CCOCC3)c3nonc23)c(OC)c1	-19	9	nt	1	-1	7
CCOc1ccc(-c2csc(NC(=O)c3ccco3)n2)cc1	-8	nt	58*	3	3	-8
Cc1ccc(NC(=O)C(=O)c2c[nH]c3ccccc23)cc1	4	nt	20	-5	64*	-1
CC(=O)c1cnc2cc(-c3cccc(Br)c3)nn2c1C	-9	56	50*	0	14	15
CCc1nc2ccc(F)cc2c(C(=O)NC2CCCCC2C)c1C (stereo not drawn)	8	nt	-5	2	-2	54*
CCN(c1ccccc1)S(=O)(=O)c1ccc(C(=O)NC2CCN(Cc3ccccc3)CC2)cc1	-11	-39	nt	48*	nt	-19
CN(CC(=O)Nc1ccc(F)cc1)C(=O)C1Cc2ccccc2CN1S(C)(=O)=O (stereo not drawn)	-11	-6	1	-2	0	3
CCOC(=O)N/N=C/C(Cl)=C/c1ccccc1	0	75	56*	2	16	-4
CCS(=O)(=O)N[C@@H]1CC[C@@H](CC(=O)NC2Cc3ccccc3C2)O[C@@H]1CO	nt	nt	6	nt	nt	nt

Screens (PubChem)
